PubChem BioAssay (EPA / NIEHS)
Active and inactive are the calls of the source. The calls were made as follows: active = hit-call score of the fitted dose curve at least 0.9, where 1 is the maximum; inactive = score below 0.9.

Experiments:
Details in all cases: mRNA level, 48 h; actives raise or lower the signal
BCL2L11 (gene 10018) = test: LTEA_HepaRG_BCL2L11: Life Technologies and Expression Analysis (LTEA) Assay for Bcl-2 (BCL2L11) gene using HepaRG (AID 2283473)
How it was run: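 HepaRG, 48 h exposure, 8-pt half-log series from 100 uM in 0.5% DMSO, duplicates; qRT-PCR (Fluidigm TaqMan) for BCL2L11, housekeeping-normalized; bidirectional curve fit relative to DMSO baseline.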

[1] = read-out: Apolipoprotein A-V (APOA5) gene, APOA5 (gene 116519); test: LTEA_HepaRG_APOA5: Life Technologies and Expression Analysis (LTEA) Assay for Apolipoprotein A-V (APOA5) gene using HepaRG (AID 2283474)
How it was run: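 HepaRG, 48 h chemical exposure in serum-free induction medium, 8-pt half-log series (top 100 uM), 0.5% DMSO vehicle, duplicates. Readout: APOA5 mRNA by qRT-PCR, housekeeping-normalized; bidirectional fit vs DMSO baseline.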

[2] = read-out: Apoptosis regulator Bcl-2 (Homo sapiens) (UniProt P10415); test: LTEA_HepaRG_BCL2: Life Technologies and Expression Analysis (LTEA) Assay for Bcl-2 gene using HepaRG (AID 2283475)
How it was run: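 qRT-PCR of BCL2 transcript, normalized to three housekeeping genes (ACTB, GAPDH, POLR2A), after 48 h chemical exposure of HepaRG cells; concentrations top 100 uM with half-log dilutions, 0.5% DMSO vehicle, duplicates; changes up or down fitted relative to vehicle.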

[3] = read-out: Bcl-2 (BID) gene, BID (gene 637); test: LTEA_HepaRG_BID: Life Technologies and Expression Analysis (LTEA) Assay for Bcl-2 (BID) gene using HepaRG (AID 2283476)
How it was run: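 Duplicate 48 h treatments of HepaRG cells in serum-free induction medium spanned 100 uM downward in half-log steps, 0.5% DMSO. Transcript change quantified by qRT-PCR against three housekeeping genes, fitted up or down versus DMSO.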

Caspase-3 (Homo sapiens) = Caspase-3 (Homo sapiens) (UniProt P42574); test: LTEA_HepaRG_CASP3: Life Technologies and Expression Analysis (LTEA) Assay for cysteine-aspartic acid protease (CASP3) using HepaRG (AID 2283477)
Caspase-3 (Homo sapiens), sequence (P42574 whole entry, looked up): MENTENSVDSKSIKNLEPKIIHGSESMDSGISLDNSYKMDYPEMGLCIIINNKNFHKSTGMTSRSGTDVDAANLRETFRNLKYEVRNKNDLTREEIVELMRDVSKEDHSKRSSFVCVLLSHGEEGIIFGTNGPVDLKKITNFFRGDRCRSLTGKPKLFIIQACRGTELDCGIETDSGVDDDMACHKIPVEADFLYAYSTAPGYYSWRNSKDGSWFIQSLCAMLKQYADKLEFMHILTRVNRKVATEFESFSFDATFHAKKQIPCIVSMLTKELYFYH
How it was run: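 HepaRG, 48 h exposure, 8 conc. (top 100 uM, half-log steps, duplicate), 0.5% DMSO vehicle; qRT-PCR of CASP3 transcript, housekeeping-normalised (ACTB/GAPDH/POLR2A); bidirectional curve fit vs DMSO baseline.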

[4] = read-out: Cytochrome P450 (CYP24A1), CYP24A1 (gene 1591); test: LTEA_HepaRG_CYP24A1: Life Technologies and Expression Analysis (LTEA) Assay for Cytochrome P450 (CYP24A1) using HepaRG (AID 2283478)
How it was run: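 qRT-PCR read-out: CYP24A1 transcript levels normalized to three housekeeping genes, bidirectional curve fits against 0.5% DMSO baseline. Human HepaRG cells treated 48 h with chemicals at eight concentrations from 100 uM in half-log steps.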

[5] = read-out: Cytochrome P450 (CYP1A2), CYP1A2 (gene 1544); test: LTEA_HepaRG_CYP1A2: Life Technologies and Expression Analysis (LTEA) Assay for Cytochrome P450 (CYP1A2) using HepaRG (AID 2283479)
How it was run: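 HepaRG, 48 h exposure, top 100 uM, half-log 8-pt, 0.5% DMSO vehicle, duplicates. Readout: TaqMan qRT-PCR of CYP1A2 mRNA, housekeeping-normalized (ACTB/GAPDH/POLR2A). Gain/loss fit relative to DMSO baseline.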

[6] = read-out: cysteine-aspartic acid protease (CASP8), CASP8 (gene 841); test: LTEA_HepaRG_CASP8: Life Technologies and Expression Analysis (LTEA) Assay for cysteine-aspartic acid protease (CASP8) using HepaRG (AID 2283480)
How it was run: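 qRT-PCR readout of CASP8 mRNA, normalized to three housekeeping genes, after 48 h chemical exposure of HepaRG cells; 8-point half-log series, top 100 uM, 0.5% DMSO vehicle. Bidirectional curve fitting against DMSO baseline.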

[7] = read-out: Cytochrome P450 (CYP2B6), CYP2B6 (gene 1555); test: LTEA_HepaRG_CYP2B6: Life Technologies and Expression Analysis (LTEA) Assay for Cytochrome P450 (CYP2B6) using HepaRG (AID 2283481)
How it was run: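 Read-out is CYP2B6 mRNA by TaqMan qRT-PCR, normalized to three housekeeping genes and fitted bidirectionally against 0.5% DMSO baseline. Human HepaRG cells received test chemicals for 48 h, top concentration 100 uM, half-log dilutions.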

[8] = read-out: Cytochrome P450 2C19 (Homo sapiens) (UniProt P33261); test: LTEA_HepaRG_CYP2C19: Life Technologies and Expression Analysis (LTEA) Assay for CYP2C19 using HepaRG (AID 2283482)
How it was run: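 HepaRG, 48 h chemical exposure, 8-pt half-log series from 100 uM in 0.5% DMSO, duplicates. Readout: CYP2C19 mRNA by TaqMan qRT-PCR, housekeeping-normalized. Bidirectional fit vs DMSO baseline; phenobarbital 1mM as induction control.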

CYP2C8 (gene 1558) = test: LTEA_HepaRG_CYP2C8: Life Technologies and Expression Analysis (LTEA) Assay for CYP2C8 using HepaRG (AID 2283483)
How it was run: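 HepaRG (human liver line), 48 h chemical exposure, 8-pt half-log series from 100 uM, 0.5% DMSO vehicle. Readout: CYP2C8 transcript by qRT-PCR, housekeeping-normalized. Bidirectional fit vs DMSO baseline.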

CYP2C9 (gene 1559) = test: LTEA_HepaRG_CYP2C9: Life Technologies and Expression Analysis (LTEA) Assay for CYP2C9 using HepaRG (AID 2283484)
How it was run: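 HepaRG, 48 h dosing, 8-pt half-log series, top 100 uM, 0.5% DMSO vehicle. Read-out: CYP2C9 transcript by TaqMan qRT-PCR, housekeeping-normalized (ACTB/GAPDH/POLR2A). Gain or loss fitted vs DMSO baseline.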

CYP2E1 (gene 1571) = test: LTEA_HepaRG_CYP2E1: Life Technologies and Expression Analysis (LTEA) Assay for CYP2E1 using HepaRG (AID 2283485)
How it was run: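 CYP2E1 transcript measured by Fluidigm qRT-PCR against three housekeeping genes in human HepaRG cells treated 48 h (top 100 uM, half-log steps, 0.5% DMSO vehicle). Gain or loss fitted relative to DMSO baseline.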

CYP4A11 (gene 1579) = test: LTEA_HepaRG_CYP4A11: Life Technologies and Expression Analysis (LTEA) Assay for CYP4A11 using HepaRG (AID 2283486)
How it was run: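 CYP4A11 transcript levels were quantified by TaqMan qRT-PCR after HepaRG human liver cells were treated for 48 hours with test chemicals (top 100 uM, half-log dilutions, 0.5% DMSO). Gain or loss of signal was fitted relative to DMSO.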

[9] = read-out: DNA damage-inducible transcript 3 (DDIT3), DDIT3 (gene 1649); test: LTEA_HepaRG_DDIT3: Life Technologies and Expression Analysis (LTEA) Assay for DNA damage-inducible transcript 3 (DDIT3) using HepaRG (AID 2283488)
How it was run: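 DDIT3 transcript was quantified by qRT-PCR with ACTB/GAPDH/POLR2A normalization after 48 h chemical treatment of differentiated HepaRG cells in 0.5% DMSO. Dosing was eight-point, half-log, top 100 uM, duplicate wells. Curves fitted bidirectionally versus DMSO.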

[10] = read-out: Pro-epidermal growth factor (Homo sapiens) (UniProt P01133); test: LTEA_HepaRG_EGF: Life Technologies and Expression Analysis (LTEA) Assay for Epidermal growth factor (EGF) using HepaRG (AID 2283489)
How it was run: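 qRT-PCR readout of EGF transcript after 48 h chemical exposure of HepaRG cells; eight concentrations from 100 uM down in half-log steps, duplicate wells, 0.5% DMSO vehicle. Bidirectional curve fitting against DMSO baseline.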

[11] = read-out: Early growth response protein 1 (EGR1) transcription factor, EGR1 (gene 1958); test: LTEA_HepaRG_EGR1: Life Technologies and Expression Analysis (LTEA) Assay for Early growth response protein 1 (EGR1) transcription factor using HepaRG (AID 2283490)
How it was run: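 HepaRG, 48 h exposure, 8-pt half-log series from 100 uM, 0.5% DMSO vehicle; EGR1 transcript by TaqMan qRT-PCR (Fluidigm array), housekeeping-normalized; bidirectional fit relative to DMSO baseline.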

[12] = read-out: Ezrin (EZR), EZR (gene 7430); test: LTEA_HepaRG_EZR: Life Technologies and Expression Analysis (LTEA) Assay for Ezrin (EZR) using HepaRG (AID 2283491)
How it was run: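 EZR transcript levels came from Fluidigm qRT-PCR and were normalized to three housekeeping genes after 48 h chemical exposure of HepaRG cells. Dosing used an 8-point half-log series with a 100 uM top concentration in 0.5% DMSO, tested in duplicate; both directions were fitted versus vehicle.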

[13] = read-out: Alpha-fetoprotein (AFP) gene, AFP (gene 174); test: LTEA_HepaRG_AFP: Life Technologies and Expression Analysis (LTEA) Assay for Alpha-fetoprotein (AFP) gene using HepaRG (AID 2283472)
How it was run: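 AFP transcript measured by TaqMan qRT-PCR with three housekeeping genes for normalization, after 48 h chemical treatment of HepaRG cells (top 100 uM, half-log steps, 0.5% DMSO). Gain or loss fitted against vehicle.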

[14] = read-out: Cytochrome P450 3A4 (Homo sapiens) (UniProt P08684); test: LTEA_HepaRG_CYP3A4: Life Technologies and Expression Analysis (LTEA) Assay for CYP3A4 using HepaRG (AID 2283487)
How it was run: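 Differentiated HepaRG cells, plated 48 h, then dosed 48 h in serum-free induction medium with 0.5% DMSO, 8 half-log concentrations up to 100 uM, duplicate. CYP3A4 mRNA by qRT-PCR, normalized to ACTB/GAPDH/POLR2A; bidirectional fit versus DMSO.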

Measured: AC50

Apoptosis regulator Bcl-2 (Homo sapiens), sequence (P10415 whole entry, looked up): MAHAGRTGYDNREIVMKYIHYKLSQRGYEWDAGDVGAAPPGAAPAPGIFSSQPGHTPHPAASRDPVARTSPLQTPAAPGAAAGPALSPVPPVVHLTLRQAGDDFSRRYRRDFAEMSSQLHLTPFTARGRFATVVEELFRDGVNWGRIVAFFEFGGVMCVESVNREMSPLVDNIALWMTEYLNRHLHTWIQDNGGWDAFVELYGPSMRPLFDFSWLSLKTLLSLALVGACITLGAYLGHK
Cytochrome P450 3A4 (Homo sapiens), sequence (P08684 whole entry, looked up): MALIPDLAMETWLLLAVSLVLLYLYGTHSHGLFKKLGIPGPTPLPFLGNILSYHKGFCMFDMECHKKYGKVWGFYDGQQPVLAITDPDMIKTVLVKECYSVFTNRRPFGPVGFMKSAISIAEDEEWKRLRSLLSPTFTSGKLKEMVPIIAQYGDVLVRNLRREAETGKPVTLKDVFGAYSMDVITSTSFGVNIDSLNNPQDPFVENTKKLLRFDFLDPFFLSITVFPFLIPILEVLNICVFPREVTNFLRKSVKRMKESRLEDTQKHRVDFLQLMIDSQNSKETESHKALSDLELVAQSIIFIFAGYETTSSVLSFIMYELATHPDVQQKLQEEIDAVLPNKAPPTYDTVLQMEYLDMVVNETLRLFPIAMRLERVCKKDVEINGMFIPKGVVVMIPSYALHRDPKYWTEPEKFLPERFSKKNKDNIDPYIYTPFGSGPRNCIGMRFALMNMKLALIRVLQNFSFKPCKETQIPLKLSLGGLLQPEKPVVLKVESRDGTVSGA
Cytochrome P450 2C19 (Homo sapiens), sequence (P33261 whole entry, looked up): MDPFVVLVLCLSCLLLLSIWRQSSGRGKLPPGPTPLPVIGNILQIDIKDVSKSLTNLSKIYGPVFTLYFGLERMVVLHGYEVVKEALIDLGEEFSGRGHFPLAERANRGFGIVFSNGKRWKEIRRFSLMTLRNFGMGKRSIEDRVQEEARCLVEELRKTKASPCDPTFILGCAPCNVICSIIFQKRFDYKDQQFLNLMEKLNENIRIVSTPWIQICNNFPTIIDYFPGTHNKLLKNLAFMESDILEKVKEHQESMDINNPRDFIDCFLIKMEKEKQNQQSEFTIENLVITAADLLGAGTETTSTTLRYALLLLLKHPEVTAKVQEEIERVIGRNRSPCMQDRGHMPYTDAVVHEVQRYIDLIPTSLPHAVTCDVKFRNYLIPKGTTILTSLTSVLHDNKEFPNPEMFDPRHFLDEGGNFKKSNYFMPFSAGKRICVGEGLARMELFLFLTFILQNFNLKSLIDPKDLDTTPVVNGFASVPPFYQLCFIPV

Nc1cc(Cl)cc(C(=O)O)c1Cl
active: [5] 50 µM | CYP4A11 (gene 1579) 50 µM
not listed: [13] | [14]
inactive: all other assays above

CCC12COCN1COC2
not listed: [8] | [14]
inactive: all other assays above

Cc1ccc(N)c(N)c1
active: [5] 38.3 µM | [7] 50 µM | CYP2E1 (gene 1571) 50 µM
not listed: [8] | [14]
inactive: all other assays above

c1ccc(N=Nc2ccccc2)cc1
active: [5] 50 µM
not listed: [8] | [14]
inactive: all other assays above

CO[C@@H]1[C@H](OC(=O)NC(=O)CCl)CC[C@]2(CO2)[C@H]1[C@@]1(C)O[C@@H]1CC=C(C)C
active: [7] 0.0683 µM
not listed: [8] | [14]
inactive: all other assays above

O=Cc1ccco1
not listed: [7] | [8]
inactive: all other assays above

c1ccc(NNc2ccccc2)cc1
active: [5] 32.7 µM | [7] 5.26 µM
not listed: [8] | [14]
inactive: all other assays above

Oc1ccccc1Cl
not listed: [8] | [14]
inactive: all other assays above

C1=Cc2cccc3cccc1c23
active: [5] 24.9 µM | [7] 37.8 µM
not listed: [8] | CYP2E1 (gene 1571)
inactive: all other assays above

O=[N+]([O-])C(Br)(CO)CO
not listed: [8] | [14]
inactive: all other assays above

O=P(OCCCl)(OCCCl)OCCCl
active: [7] 10.2 µM | CYP2E1 (gene 1571) 25.7 µM
not listed: [8] | [14]
inactive: all other assays above

CCCCOC(=O)c1ccccc1C(=O)OCc1ccccc1
active: [5] 15.5 µM
not listed: [8] | [14]
inactive: all other assays above

CS(=O)(=O)NC(=O)c1cc(Oc2ccc(C(F)(F)F)cc2Cl)ccc1[N+](=O)[O-]
active: [7] 3.63 µM | CYP2C8 (gene 1558) 1.76 µM | CYP2E1 (gene 1571) 9.92 µM | CYP4A11 (gene 1579) 2.84 µM
not listed: [8] | [14]
inactive: all other assays above

CC(C)N(Cc1ccccc1)C(=O)C(C)(C)C
active: [7] 2.31 µM | CYP2C8 (gene 1558) 10.4 µM | CYP2E1 (gene 1571) 19.6 µM
not listed: [8] | [10] | [14]
inactive: all other assays above
